Read-out in assay [1]: Monocyte Chemoattractant Protein-1 (MCP1), CCL2 (gene 6347)
The experiment in a line: BSK_SAg_MCP1: BioMAP Diversity Plus: SAg Assay for Monocyte Chemoattractant Protein-1 (MCP1) Biomarker Activity (AID 2283090). As to conditions: primary human HUVEC with PBMC; actives raise or lower the signal. In short, it runs like this: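 Values derive from bidirectional fitting of ELISA-measured MCP1 against DMSO controls. Readings were taken 24 h after dosing human vascular endothelial cells co-cultured with peripheral blood mononuclear cells under superantigen stimulation.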

Read-out in assay [2]: E-selectin (Homo sapiens) (UniProt P16581)
The experiment in a line: BSK_SAg_Eselectin: BioMAP Diversity Plus: SAg Assay for Eselectin Biomarker Activity (AID 2283091). As to conditions: primary human HUVEC with PBMC; actives raise or lower the signal. The essentials:
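Co-culture: HUVEC + PBMC. Dose compound; 24 h. ELISA for E-selectin. Bidirectional fit vs DMSO.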

Read-out in assay [3]: Monokine induced gamma interferon (MIG), CXCL9 (gene 4283)
In words: BSK_SAg_MIG: BioMAP Diversity Plus: SAg Assay for Monokine induced gamma interferon (MIG) Biomarker Activity (AID 2283092). As to conditions: primary human HUVEC with PBMC; actives raise or lower the signal. In short, it runs like this: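 Measures CXCL9 protein by ELISA in a human vascular primary-cell co-culture (umbilical vein endothelium with PBMC) 24 h after chemical addition. Activity is scored up or down from the DMSO control.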

Assay [4] is described as follows: BSK_SAg_PBMCCytotoxicity: PBMC Cytotoxicity Assessment in the BioMAP Diversity Plus: SAg Assay (AID 2283093).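 For AC50: PBMC superantigen activated with SEB plus TSST-1 one hour after compound addition.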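 Note: PBMC viability measured as Alamar Blue reduction fluorescence at 546/580 nm; fitted both ways against DMSO so a hit may be loss or gain of signal.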 To be noted: primary human HUVEC with PBMC. The essentials:
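Alamar Blue reduction (6 h, ex/em 546/580 nm) read after 90 h culture of PBMC pre-dosed 1 h then stimulated with SEB plus TSST-1, 20 ng/mL each. Gain or loss of signal fitted relative to DMSO.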

Read-out in assay [5]: Interleukin-8 (IL8), CXCL8 (gene 3576)
The experiment in a line: BSK_SAg_IL8: BioMAP Diversity Plus: SAg Assay for Interleukin-8 (IL8) Biomarker Activity (AID 2283094). As to conditions: primary human HUVEC with PBMC; actives raise or lower the signal. The essentials:
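Chemicals were dosed onto a human endothelial–PBMC co-culture, and IL-8 was quantified by ELISA after 24 h. Both increases and decreases were fitted relative to DMSO.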

Assay [6] can be described thus: BSK_SAg_Proliferation: Cell Proliferation Assessment in the BioMAP Diversity Plus: SAg Assay (AID 2283095).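 Note: relative cell number as total protein by SRB absorbance in sub-confluent culture.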 To be noted: primary human HUVEC with PBMC. In short, it runs like this: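 Absorbance of sulforhodamine B at 560 nm reports total protein in a human vascular endothelial/PBMC co-culture after 96 h chemical exposure. Gain or loss of signal is fitted in both directions against DMSO.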

Assay [7] can be described thus: BSK_SAg_SRB: Viability Assessment in the BioMAP Diversity Plus: SAg Assay (AID 2283096).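 Note: cells read one day after compound addition; hits may be either gain or loss of signal compared with DMSO.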 As to conditions: primary human HUVEC with PBMC. In short, it runs like this: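 SRB absorbance at 560 nm served as the viability read-out. Cells (HUVEC plus peripheral blood mononuclear cells) were TCA-fixed and stained 24 h post-dosing; activity fitted in both directions against DMSO controls.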

Several values for one entry are separate records, joined by “and”; a condition that tells them apart may be missing. Equal entries are not always repeated. Activity calls are given as the source filed them. Rule for the calls: active = hit-call score of the fitted dose curve at least 0.9, where 1 is the maximum; inactive = score below 0.9.

Sequence of E-selectin (Homo sapiens) (P16581 whole entry, looked up): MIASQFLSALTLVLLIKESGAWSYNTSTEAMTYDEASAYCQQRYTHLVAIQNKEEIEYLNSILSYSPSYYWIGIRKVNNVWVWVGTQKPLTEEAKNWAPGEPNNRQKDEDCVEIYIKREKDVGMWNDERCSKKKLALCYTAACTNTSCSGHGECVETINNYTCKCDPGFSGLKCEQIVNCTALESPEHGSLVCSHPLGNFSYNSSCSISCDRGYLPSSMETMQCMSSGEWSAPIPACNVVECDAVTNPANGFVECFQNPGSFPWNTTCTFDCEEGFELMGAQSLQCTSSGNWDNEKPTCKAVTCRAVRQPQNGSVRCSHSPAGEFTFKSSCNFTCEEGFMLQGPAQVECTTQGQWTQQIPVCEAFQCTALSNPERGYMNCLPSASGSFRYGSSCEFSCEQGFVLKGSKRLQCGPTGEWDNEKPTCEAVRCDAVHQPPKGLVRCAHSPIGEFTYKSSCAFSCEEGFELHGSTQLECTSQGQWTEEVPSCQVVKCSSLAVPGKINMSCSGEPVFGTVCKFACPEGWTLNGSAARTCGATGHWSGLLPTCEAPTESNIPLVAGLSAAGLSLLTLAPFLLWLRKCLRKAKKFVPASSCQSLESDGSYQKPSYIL

Regarding `O=C(O)C(F)(F)C(F)(F)C(F)(F)C(F)(F)C(F)(F)C(F)(F)C(F)(F)C(F)F`, the outcome in assay [1], in assay [2], in assay [3], in assay [4], in assay [5] and in assay [6] was inactive.

Take `CCCCCCCCCC(=O)OCC`: the result in assay [1], in assay [3] and in assay [5] was inactive. The AC50 (commonly the concentration giving half of the maximal activity seen) was 20 µM (active) in assay [2], 34.1 µM (active) in assay [4] and 33.5 µM (active) in assay [6].

On to `O=S(=O)(O)C(F)(F)C(F)(F)OC(F)(F)C(F)(F)F`, for which the outcome in assay [1], in assay [2], in assay [3], in assay [4], in assay [5] and in assay [6] was inactive.

As to `c1ccc(Sc2ccccc2)cc1`, the AC50 was 8 µM (active) in assay [1]; 30.2 µM (active) in assay [2]; 34.5 µM (active) in assay [3]; 33.9 µM (active) in assay [4]; 20 µM (active) in assay [5]; 34 µM (active) in assay [6].

As for `CC1=CC(C)C(C=O)C(C)C1` (stereo unspecified) (tested in a mixture with another compound), the outcome in assay [1], in assay [2], in assay [3], in assay [4], in assay [5] and in assay [6] was inactive.

With `CC(=O)CCC=C(C)CCC=C(C)C`, the result in assay [1], in assay [2], in assay [3], in assay [4] and in assay [5] was inactive. In addition, the AC50 in assay [6] was 20 µM (active).

Take `COC(=O)c1ccc(C(=O)OC)cc1`: the result in assay [1], in assay [2], in assay [3], in assay [4], in assay [5] and in assay [6] was inactive.

With `OCCN1CCOCC1`, the result in assay [1], in assay [2], in assay [3], in assay [4], in assay [5] and in assay [6] was inactive.

As to `OCC(F)(OC(F)(F)C(F)(OC(F)(F)C(F)(F)C(F)(F)F)C(F)(F)F)C(F)(F)F` (stereo unspecified), the AC50 was 2.27 µM (active) and 1.92 µM (active) in assay [1]; 2.96 µM (active) and 3.23 µM (active) in assay [2]; 2.03 µM (active) and 1.97 µM (active) in assay [4]; 2.22 µM (active) and 2.66 µM (active) in assay [5]; 2.09 µM (active) and 2.02 µM (active) in assay [6]. For the same molecule, the outcome in assay [3] was inactive.

Take `O=C(O)C(F)(F)OC(F)(F)C(F)(F)OC(F)(F)C(F)(F)C(F)(F)C(F)(F)F`: the result in assay [1], in assay [2], in assay [3], in assay [4], in assay [5] and in assay [6] was inactive.

Regarding `CC(=O)c1ccc(C)cc1`, the result in assay [1], in assay [2], in assay [3], in assay [4], in assay [5] and in assay [6] was inactive.

On to `NC(=O)c1c(Cl)cccc1Cl`, for which the outcome in assay [1], in assay [2], in assay [3], in assay [4], in assay [5] and in assay [6] was inactive.

Turning to `CCn1cc(C(=O)O)c(=O)c2ccc(C)nc21`, the outcome in assay [1], in assay [2], in assay [3], in assay [4], in assay [5] and in assay [6] was inactive.

In the case of `CCCO[Si](OCCC)(OCCC)OCCC`, the outcome in assay [1], in assay [2], in assay [3], in assay [4], in assay [5] and in assay [6] was inactive.

As for `C=C1CC/C=C(\C)CC[C@@H]2[C@@H]1CC2(C)C`, the AC50 in assay [1] was 34.4 µM (active); in assay [2], 20 µM (active); in assay [4], 20 µM (active); in assay [5], 32.3 µM (active); in assay [6] it was 22.8 µM (active). In addition, in assay [3], the result was inactive.

Turning to `CCCCOCCOCCO`, the result in assay [1], in assay [2], in assay [3], in assay [4], in assay [5] and in assay [6] was inactive.

As to `CCCCCCCCCCCCS`, the outcome in assay [1], in assay [2], in assay [3], in assay [4] and in assay [5] was inactive. For the same molecule, the AC50 in assay [6] is 20 µM (active).

Take `c1ccc2c(c1)-c1ccc3ccc4cccc5cc-2c1c3c45`: the outcome in assay [1], in assay [2], in assay [3], in assay [4], in assay [5] and in assay [6] was inactive.

`CCCCCCCC1CCCC1=O` (stereo unspecified): the outcome in assay [1], in assay [2], in assay [3], in assay [4], in assay [5] and in assay [6] was inactive.

Take `CC(C)(CO)CO`: the outcome in assay [1], in assay [2], in assay [3], in assay [4], in assay [5] and in assay [6] was inactive.

As for `COc1ccccc1NC(=O)CC(C)=O`, the outcome in assay [1], in assay [2], in assay [3], in assay [4], in assay [5] and in assay [6] was inactive.

As for `CC(=O)OCC=C(C)CCC=C(C)CCC=C(C)C`, the outcome in assay [1], in assay [2], in assay [3], in assay [4], in assay [5] and in assay [6] was inactive.

Regarding `c1ccc(OCCOc2ccccc2)cc1`, the result in assay [1], in assay [2], in assay [3], in assay [4], in assay [5] and in assay [6] was inactive.

Regarding `C=C(F)C(=O)OC(C(F)(F)F)C(F)(F)F`, the result in assay [1], in assay [2], in assay [3], in assay [4], in assay [5] and in assay [6] was inactive.

As to `CCOC(=O)C=Cc1ccccc1`, the outcome in assay [1], in assay [2], in assay [3], in assay [4], in assay [5] and in assay [6] was inactive. Moreover, the result in assay [7] was inactive.

For the origin of these results see PubChem BioAssay (EPA / NIEHS).
